Source: PubChem BioAssay AID540359 (Broad Institute, 2011)
Entries with a potency or affinity are not part of this list. Active and inactive are the calls of the source. The rule behind the calls is not given here.

Each molecule was assayed against UDP-galactopyranose mutase (Mycobacterium tuberculosis (strain ATCC 25618 / H37Rv)) (UniProt P9WIQ1) (assay: UDP galactopyranose mutase inhibitors, Mycobacterium tuberculosis, cherry pick dose confirmation (AID 540359)). Conditions: purified UGM enzyme, plate reader activity; series mostly up to 50 µM; activity change, negative = inhibition: at the top concentration.
UDP-galactopyranose mutase (Mycobacterium tuberculosis (strain ATCC 25618 / H37Rv)), sequence (P9WIQ1 whole entry, looked up): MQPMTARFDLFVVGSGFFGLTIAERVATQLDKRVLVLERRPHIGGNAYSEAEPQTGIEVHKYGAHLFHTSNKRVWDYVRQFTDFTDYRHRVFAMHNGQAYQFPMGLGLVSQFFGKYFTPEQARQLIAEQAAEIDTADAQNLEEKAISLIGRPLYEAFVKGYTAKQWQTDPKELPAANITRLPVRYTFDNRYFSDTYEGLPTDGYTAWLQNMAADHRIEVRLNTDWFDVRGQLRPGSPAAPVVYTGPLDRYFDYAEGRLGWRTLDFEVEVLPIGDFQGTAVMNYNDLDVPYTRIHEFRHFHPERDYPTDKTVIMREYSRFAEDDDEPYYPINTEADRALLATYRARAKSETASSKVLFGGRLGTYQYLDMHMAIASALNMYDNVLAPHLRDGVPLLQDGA

SMILES	activity change, negative = inhibition
COc1ccccc1NS(=O)(=O)c1cc(N)ccc1N1CCCC1	-3.52% (inactive)
CCc1ccc2c(c1)C(c1ccc([N+](=O)[O-])cc1)=NNC(c1ccc(Br)cc1)=N2	-5.73% (inactive)
O=C(O)c1ccccc1C(=O)OCCCCOC(=O)c1ccccc1C(=O)O	-7.41% (inactive)
N#C/C(=C(/O)CSc1ccccc1C(=O)O)c1nc2ccccc2s1	-7.99% (inactive)
COc1cccc(/C=N/n2c(-c3ccco3)nc3ccccc3c2=O)c1OC	-1.41% (inactive)
Brc1ccc(/C=N/c2nc3ccccc3n2CCN2CCOCC2)cc1	-2.81% (inactive)
COc1ccc(OC)c(/C=C2\Oc3cc(OCC(=O)N4CCC[C@H]4C(=O)O)ccc3C2=O)c1	-11% (inactive)
CCOC(=O)CNc1ccc2c(c1)OCO2	-14.6% (inactive)
CCOC(=O)c1c(C)nc2ccccc2c1C	-1.7% (inactive)
COCCCn1c(=O)/c(=C\c2ccccc2OC(C)C)s/c1=C(/C#N)C(=O)Nc1ccc(C(=O)O)cc1	65.1% (inactive)
Cc1ccc(-c2nc3sc(C#N)c(N)n3c(=O)c2C#N)cc1	12.5% (inactive)
CCOc1ccc(/C(CCC(=O)O)=N/NC(=O)c2cccc(S(=O)(=O)Nc3ccccc3OC)c2)cc1	-6.3% (inactive)
COc1ccc(N2C(=O)c3cccc4c(N(C)CCO)ccc(c34)C2=O)cc1	7.74% (inactive)
COc1ccc(N(CC(=O)N/N=C/c2ccc(-c3ccc([N+](=O)[O-])cc3)o2)S(=O)(=O)c2ccc(C)cc2)cc1	0.687% (inactive)
COc1ccc(C(=O)Oc2ccc(Br)cc2C(=S)N2CCOCC2)cc1	-6.52% (inactive)
CCN(C(=O)COC(=O)c1ccc(O)cc1O)c1c(N)n(Cc2ccccc2)c(=O)[nH]c1=O	-2.73% (inactive)
CC1=Nc2ccccc2/C1=C\c1nc(-c2ccc(C(F)(F)F)cc2)oc1O	-9.96% (inactive)
COc1ccc(/C=C/C(=O)OCC(=O)NC2CCCCCC2)cc1OC	-0.651% (inactive)
C=C1c2cc(C)ccc2NC(=O)N1c1ccc(C)cc1	-7.4% (inactive)
CCOc1ccc(C(=O)NC(=S)Nc2cccnc2)cc1	-1.97% (inactive)
CCOc1cc(/C=C2\CCCc3c2nc2ccccc2c3C(=O)O)ccc1OC	-2.82% (inactive)
O=S(=O)(c1ccccc1)N(CC1CO1)c1cc(Cl)ccc1Cl (stereo not drawn)	-0.131% (inactive)
CCc1cc(C(=O)c2ccc(C)cc2)c(NC(=O)CCl)s1	-9.95% (inactive)
COc1ccccc1NC(=O)c1sc2nc(Cc3ccccc3)cc(C(F)(F)F)c2c1N	-21.8% (inactive)
N#CCCN(CCC#N)C(=O)C1c2ccccc2Oc2ccccc21	-9.14% (inactive)
Cc1cc(C)c(S(=O)(=O)n2c([N+](=O)[O-])cnc2C)cc1C	-15.6% (inactive)
Cc1c(C(=O)N2CCOCC2)sc(NC(=O)CCl)c1C#N	0.121% (inactive)
Cc1ccc(NC(=O)/C(C#N)=C/c2ccc(C)s2)c(C)c1	-9.8% (inactive)
